15 compounds from PubChem BioAssay (NCATS) can be followed below.

Each structure is given as a SMILES string. Inconclusive results are not listed. The source made the active and inactive calls. Calls follow the shape of the dose curve; as a rule, active = well fitted curve in the direction sought with a large enough effect; inconclusive = small, poorly fitted or top-dose-only effect, or another doubt; inactive = no such curve, though single readings can be large or run the other way.

A short description of the assay: qHTS for Inhibitors of Ubiquitin-specific Protease USP2a Using CHOP2 as the Reporter: K633 Counterscreen (AID 652168). The note with it: No-enzyme DiUb K48 IQF substrate fluorescence interference, kinetic; series mostly up to 57.5 µM. The procedure, abridged:
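Detection-system control: fluorescence of K48-linked DiUb-4IQF substrate (100 nM as added) tracked over time, Ex 525/Em 598, with pinned compounds and no enzyme, in pH 8 Tris buffer containing beta-mercaptoethanol and 0.05% Chaps.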
(qHTS replaces the single test concentration by a dilution series.)
`Cc1ccc(S(=O)(=O)Nc2cnccc2C(=O)Nc2nc3ccccc3s2)cc1`: the compound was classed as inactive.

Regarding `CCCc1ccc(-c2csc(NC(=O)c3ccncc3NS(=O)(=O)c3ccc(C)cc3)n2)cc1`, the compound was called inactive. Regarding `O=C(Nc1nc(-c2ccccc2)cs1)c1ccncc1NS(=O)(=O)c1ccccc1Cl`, the result was inactive. The value for `COc1ccc(S(=O)(=O)Nc2cnccc2C(=O)Nc2nc(-c3ccccc3)cs2)cc1` was “inactive”; that for `O=C(Nc1ccc(S(=O)(=O)Nc2nccs2)cc1)c1ccc(-c2ccccc2)cc1` was “inactive”. As for `Cc1ccc(S(=O)(=O)Nc2cnccc2C(=O)Nc2nc(-c3ccc4c(c3)CCCC4)cs2)cc1`, the entry is “inactive”. The value for `COc1ccc(C(=O)Nc2nc(-c3ccccc3)cs2)c(NS(=O)(=O)c2ccc(C)cc2)c1` was “inactive”; that for `Cc1ccc(-c2cc(C(=O)Nc3ccc([N+](=O)[O-])cc3)c3ccccc3n2)cc1C` was “inactive”.

Take `O=S(=O)(Nc1nccs1)c1ccc(Nc2nc(-c3ccc(F)cc3)cs2)cc1`: the result was inactive.

Turning to `O=C(Nc1nc(-c2ccccc2)cs1)c1ccncc1NS(=O)(=O)c1ccc(C(F)(F)F)cc1`, the result was inactive. The value for `Cc1ccccc1S(=O)(=O)Nc1cnccc1C(=O)Nc1nc(-c2ccccc2)cs1` was “inactive”. The value for `Cc1ccc(-c2cc(C(=O)Nc3ccc(S(=O)(=O)O)cc3)c3ccccc3n2)cc1C` was “inactive”; that for `O=C(Nc1nc(-c2ccccc2)cs1)c1ccncc1NS(=O)(=O)c1cccc(Cl)c1` was “inactive”; that for `Cc1ccc(S(=O)(=O)Nc2ncccc2C(=O)Nc2nc(-c3ccccc3)cs2)cc1` was “inactive”.

Regarding `O=C(Nc1nc(-c2ccc(F)cc2)cs1)c1ccncc1NS(=O)(=O)c1ccccc1Cl`, the compound was called inactive.
